Screening results from PubChem.
The list is not random: actives were taken first. Their share in the collection is about 3.3%.
Mcl-1 Bim block = human Bim-Mcl-1 interaction inhibition. AID 1009. 0.1% of 190,000 active. inhibition, % at 10 µM. Bead-based flow cytometry, Bim peptide-Mcl-1 binding. Q07820; in the data active = inhibition above about 40%;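 also: 0% = no compound tracer wells and 100% = peptide blocker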
NCF1 inh = p47phox (human) inhibition; P14598; p47phox/p22phox peptide binding, fluorescence polarization, 2 h; inhibition, % at 24.7 µM; 0.53% of 220,000 active;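 also: 0% = p47phox with labelled peptide and 100% = labelled peptide alone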
Target sequence (P14598 whole entry, looked up): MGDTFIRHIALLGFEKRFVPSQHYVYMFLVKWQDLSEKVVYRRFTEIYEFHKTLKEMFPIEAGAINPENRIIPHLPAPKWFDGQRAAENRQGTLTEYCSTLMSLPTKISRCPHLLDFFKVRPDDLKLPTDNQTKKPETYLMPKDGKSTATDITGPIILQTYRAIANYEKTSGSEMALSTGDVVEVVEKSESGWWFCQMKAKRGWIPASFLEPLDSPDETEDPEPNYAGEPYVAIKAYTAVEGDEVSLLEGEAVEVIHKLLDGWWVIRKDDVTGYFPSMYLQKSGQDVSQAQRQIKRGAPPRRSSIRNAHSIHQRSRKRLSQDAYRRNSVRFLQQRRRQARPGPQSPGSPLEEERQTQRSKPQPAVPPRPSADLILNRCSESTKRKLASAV
Mcl1 Noxa PPI = Mcl-1/Noxa interaction inhibition; Q07820; TR-FRET Mcl-1/Noxa peptide binding, 2 h; inhibition, % at 21.7 µM; 1.5% of 220,000 active; AID 1022;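 active = compounds that cut the protein-peptide binding signal by more than 50% relative to plate controls in a single-dose test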;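 also: His-tagged Mcl-1 with rhodamine Noxa BH3 peptide and terbium anti-His antibody; 0% = Mcl-1 plus Noxa peptide wells and 100% = peptide-only wells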
14-3-3 Bad PPI = disrupts binding of bovine 14-3-3 zeta to phospho-Bad peptide; TR-FRET 14-3-3zeta/Dy647-pBad peptide displacement, 1 h; inhibition, % at 21.7 µM; 0.71% of 220,000 active; AID 781;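 active = inhibition above about 70%, limit read from the data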;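 also: 0% = full 14-3-3 plus peptide FRET controls and 100% = background without 14-3-3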
Target sequence (P63103 whole entry, looked up): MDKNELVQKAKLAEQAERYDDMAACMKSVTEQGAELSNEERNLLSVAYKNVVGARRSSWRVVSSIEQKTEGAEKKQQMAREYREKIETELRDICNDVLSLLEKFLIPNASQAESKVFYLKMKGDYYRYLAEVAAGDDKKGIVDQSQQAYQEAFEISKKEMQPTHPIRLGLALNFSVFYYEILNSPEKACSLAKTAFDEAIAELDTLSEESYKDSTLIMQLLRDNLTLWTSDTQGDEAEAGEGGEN
Mcl1 Bid PPI = Mcl-1/Bid interaction inhibition | Q07820 | 0.97% of 220,000 active | TR-FRET Mcl-1/Bid-Dy647 peptide binding, 1536-well | inhibition, % at 21.7 µM;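 active = compounds that cut the binding signal by more than half at the single screening dose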;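 also: His-tagged Mcl-1 with europium anti-His antibody binding Bid BH3 peptide; 0% = Mcl-1 plus peptide wells and 100% = peptide-only wells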
eIF4E 4G PPI = blocks eIF4E binding to eIF4G | TR-FRET eIF4E-eIF4GI(517-606) binding, 2 h | inhibition, % at 21.7 µM | 0.37% of 220,000 active;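 also: 0% = full FRET control wells and 100% = background wells lacking eIF4GI fragment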
The depositor's hits bear a star; . = not tested or not shown; [ ] = dose if it differs, or a comment.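 The calls were made as follows, unless noted: active = inhibition above about 30% (limit read from the data); inactive = the rest.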

SMILES | Mcl-1 Bim block | NCF1 inh | Mcl1 Noxa PPI | 14-3-3 Bad PPI | Mcl1 Bid PPI | eIF4E 4G PPI
COc1ccc(CCNC(=O)CN(c2cccc([N+](=O)[O-])c2)S(C)(=O)=O)cc1 | 2.0 | -5.2 | 2.2 | 0.3 | -6.8 | 4.2
COc1ccc(NC(C)C(=O)Nc2ccc(C#N)cc2)cc1Cl (centres undefined) | 0.0 | 1.5 | 92.3* | -0.5 | 88.9* | 31.5*
CC(C)N1CCc2c(sc(NC(=O)c3ccc(S(=O)(=O)N4CCc5ccccc54)cc3)c2C(N)=O)C1 | -1.0 | 21.4 | 71.9* | 53.4 | 16.2 | -6.3
O=C(CC1C(=O)NCCN1CC1CCCCC1)NCCc1ccc(F)cc1 (centres undefined) | -3.0 | -7.4 | 8.4 | -7.7 | -3.9 | 0.5
CCOC(=O)N1CCC(N2CCN(S(=O)(=O)c3ccc(C)cc3)CC2)CC1 | -1.0 | 7.9 | 8.1 | 63.7 | 30.6 | -0.2
O=C(CCCSc1nc2ccccc2c(=O)[nH]1)c1ccc(F)cc1 | 0.0 | -14.6 | 5.9 | -6.6 | -19.5 | 0.9
CC1CCc2cc(F)ccc2N1C(=O)C12CCC(C)(C(=O)O1)C2(C)C (centres undefined) | 0.0 | -9.1 | 1.8 | 91.8* | -0.4 | 2.5
O=C(O)CSc1cc(NS(=O)(=O)c2cccc([N+](=O)[O-])c2)c2ccccc2c1O | . | 11.4 | 76.2* | 85.7* | 15.8 | 23.7
CC(C)(C)c1c(Cl)c(O)c(-c2ccccc2)c(=O)n1-c1ccccc1 | -2.0 | 12.0 | 35.5 | 79.5* | 86.1* | 32.9*
CC(C)(C)C1CCc2c(C(=O)NNC(=O)CCC(=O)O)csc2C1 (centres undefined) | -6.0 | -3.8 | 104.1* | -0.9 | -8.4 | 4.3
O=C1c2ccccc2C(=O)N1CC(=O)N1c2ccccc2Sc2ccc(C(F)(F)F)cc21 | -9.0 | -7.9 | -7.8 | -18.9 | 24.6 | 5.5
COc1ccc(/C=C2\SC(=O)N(CC(=O)NNC(=O)c3ccccc3O)C2=O)cc1OC | -6.0 | 34.4* | 53.2* | 20.7 | 60.0* | 6.0
CCN(CC)S(=O)(=O)c1cccc(NC(=O)c2cc3ccccc3o2)c1 | 0.0 | -24.5 | 3.1 | 6.5 | -22.6 | 2.0
O=C1C=CC(=O)N1c1ccc(Sc2ccc([N+](=O)[O-])cc2)cc1 | . | -6.3 | 72.9* | 23.2 | 39.7 | 14.3
COc1cc2c(cc1OC)C(c1cccs1)N(C(=O)c1ccc(S(=O)(=O)N(C)C)cc1)CC2 (centres undefined) | . | -7.8 | 13.0 | 11.0 | -3.7 | -6.5
O=C(COc1ccccc1)N/N=C/c1ccc([N+](=O)[O-])o1 | -3.0 | -2.4 | 4.3 | 10.0 | -22.2 | 2.9
COc1ccccc1C(=O)NNC(=O)CCCN1C(=O)/C(=C/c2cccs2)SC1=S | -5.0 | -100.3 | 52.1* | 11.8 | 34.6 | 1.1
Cc1ccc(-c2cc(-c3ccco3)c(C#N)c(=O)[nH]2)cc1 | . | -30.7 | 68.0* | 26.0 | -32.0 | 14.5
CCOC(=O)C(C)On1c(-c2ccccc2)nc2ccc([N+](=O)[O-])cc21 (centres undefined) | 0.0 | -1.7 | 15.1 | 2.4 | 31.5 | 12.8
CN(C)c1ccc(NC(=O)c2ccc3c(c2)nnn3C)cc1 | 0.0 | -1.5 | 60.5* | -13.7 | -58.7 | 15.2
COCc1cc(C)nc(Oc2ccccc2)c1C#N | 0.0 | 2.6 | 8.7 | -5.4 | -12.4 | -0.9
CN(C)c1ccc(/C=N/NC(=O)c2cc(-c3ccc4c(c3)OCO4)n[nH]2)cc1 | . | -12.4 | 59.8* | 1.1 | 1.3 | 2.5
CCOc1ccc(Br)cc1CN(CC)CC | . | -3.7 | -1.3 | 3.4 | -8.5 | 2.0
CCN1C(=O)C2(C(C(=O)c3ccc(C)o3)=C(O)C(=O)N2CCCN(C)C)c2ccccc21 (centres undefined) | . | -16.2 | -6.8 | -0.6 | -97.9 | 2.7
O=C(c1cccc(F)c1)N1CCC(N2CCOCC2)CC1 | 1.0 | -7.0 | 29.6 | 74.2* | 34.8 | 4.0
SMILES | Mcl-1 Bim block | NCF1 inh | Mcl1 Noxa PPI | 14-3-3 Bad PPI | Mcl1 Bid PPI | eIF4E 4G PPI
Nc1cc(S(=O)(=O)N2CCCCC2)ccc1Oc1ccccc1 | 0.0 | -12.8 | -3.2 | -8.0 | -35.6 | -5.2
Clc1ccc(-c2nnnn2-c2ccc(Cl)cc2)cc1 | . | 0.9 | -8.6 | 1.9 | -4.5 | -5.0
COc1cc(/C=C2\SC(=O)N(CC(=O)Nc3cccc(C)c3)C2=O)cc([N+](=O)[O-])c1O | -1.0 | -18.2 | 58.6* | 2.3 | -18.0 | -0.5
Cc1cc(C)c(C)c(S(=O)(=O)NCCCN2CCOCC2)c1C | 0.0 | 0.8 | 9.5 | 86.3* | -0.8 | 5.0
COc1ccc(C(=O)NC(=S)Nc2ccc3oc(=O)ccc3c2)cc1 | -3.0 | 8.5 | -4.5 | 54.0 | 45.5 | -8.3
CC(C)C1CC(CCNCc2ccc(N(C)C)cc2)(c2ccccc2)CCO1 (centres undefined) | -7.0 | -0.4 | 14.2 | -2.0 | -30.8 | -2.5
CCc1ccc(OCc2nnc(SCCN3CCOCC3)n2CC)cc1 | -1.0 | -11.3 | 34.4 | 66.0 | 57.7* | 3.8
Cc1c([N+](=O)[O-])c(C(=O)Sc2ccc(Br)cc2)nn1C | . | 39.1* | 35.2 | 9.0 | -1.2 | 2.6
Cc1ccc(NS(=O)(=O)c2cc([N+](=O)[O-])ccc2NNC(=S)Nc2cc(C)ccc2C)c(C)c1 | 0.0 | -20.2 | 43.8 | -9.9 | -39.9 | -1.4
CCn1c2ccccc2c2cc(NC(=O)c3ccc(=O)oc3)ccc21 | . | -67.8 | 39.9 | 5.0 | 10.2 | -2.7
COc1ccc(C(=O)Nc2ccccc2C(=O)NC(Cc2ccc(O)cc2)C(=O)NNC(=O)c2ccc(C)cc2)cc1 (centres undefined) | -1.0 | 18.6 | -114.0 | 79.3* | 56.6* | 17.1
COc1ccccc1N(C)S(=O)(=O)c1ccc(C(=O)Nc2nc(C)cs2)cc1 | 0.0 | -8.8 | -0.3 | -14.3 | -6.2 | -1.2
CCOc1ccc(-c2ccc(SCC)nn2)cc1 | 0.0 | -2.9 | -4.2 | -4.6 | -0.1 | -0.3
COc1ccc(Nc2cc(C)c3c(O)cccc3n2)cc1 | . | -4.2 | 77.5* | 3.6 | -58.0 | 7.1
O=C(Nc1nc(-c2cccnc2)cs1)c1cccc([N+](=O)[O-])c1 | -2.0 | 24.6 | 63.1* | 79.2* | 26.5 | 9.2
N#CCc1nn(-c2ccccc2)c2ncnc(N)c12 | . | -6.0 | -6.2 | -3.2 | -17.9 | 6.3
O=S(=O)(NCCc1ccccc1)c1ccc(Cl)nc1 | -3.0 | -8.2 | 11.6 | -11.1 | -5.0 | 2.2
CCN1CCN(CCCOc2ccccc2-c2ccccc2)CC1 | 0.0 | 4.7 | 3.7 | 70.5* | 48.9 | 2.8
COC(=O)C(C(=O)OC)C(C[N+](=O)[O-])c1ccc(O)c(OC)c1 (centres undefined) | -3.0 | 0.7 | 8.3 | -3.4 | -16.1 | -1.9
CCOC(=O)C1CCN(C(c2ccccn2)c2c(C)[nH]c3ccccc23)CC1 (centres undefined) | 2.0 | 17.5 | 59.2* | -7.5 | 3.9 | 1.4
O=C1C(C=NCc2ccncc2)=C(O)c2ccccc21 | 0.0 | 1.6 | 16.5 | -5.2 | 95.8* | -0.2
CC(=O)Nc1ccc(N=Cc2ccc[nH]2)cc1 | -4.0 | -7.1 | 6.7 | 6.5 | -33.8 | -5.3
CSc1nccc(Nc2ccccc2)c1C#N | 0.0 | -1.6 | 10.2 | 2.6 | -5.7 | 25.1
